In the supplement of paper PMC13380429:

Tested on: Vero E6 infected with SARS-CoV-2
Assay: inhibition of SARS-CoV-2 cytopathic effect; higher = more antiviral protection, active = above 15
Conditions: 48 h

Measured: inhibition of SARS-CoV-2 cytopathic effect

Cc1onc(-c2ccccc2)c1-c1ccc(S(N)(=O)=O)cc1 [valdecoxib]
inactive: 1 nM 0.48% | 8.33 nM -0.66% | 100 nM -0.48% | 833.33 nM 3.3% | 10000 nM 0.55%

O=c1[nH]c(=O)n([C@H]2C[C@H](O)[C@@H](CO)O2)cc1C(F)(F)F [trifluridine]
inactive: 1 nM -2.13% | 8.33 nM 0.14% | 100 nM 0.73% | 833.33 nM 1.01% | 10000 nM -1.77%

O=C(N[C@H](Cc1ccccc1)C(=O)O)c1sc2cc(F)ccc2c1Cl
inactive: 1 nM 2.8% | 8.33 nM 1.61% | 100 nM 0.39% | 833.33 nM 1.13% | 10000 nM 3.31%

Cn1c(COc2ccc(CC3SC(=O)NC3=O)cc2)nc2ccccc2c1=O (stereo not given) [balaglitazone]
inactive: 1 nM -1.69% | 8.33 nM -0.56% | 100 nM -0.1% | 833.33 nM -2.45% | 10000 nM -7.04%

OC[C@H]1O[C@@H](Oc2cc3c(O)cc(O)cc3[o+]c2-c2ccc(O)c(O)c2)[C@H](O)[C@@H](O)[C@@H]1O [kuromanin]
inactive: 1 nM -0.56% | 8.33 nM 0.72% | 100 nM -0.34% | 833.33 nM -2.36% | 10000 nM -4.26%

COc1ccc(C(=O)c2c(C)n(CCN3CCOCC3)c3cc(I)ccc23)cc1
inactive: 1 nM -3.57% | 8.33 nM -3.84% | 100 nM -3.42% | 833.33 nM -0.63% | 10000 nM 2.05%

COc1ccc(-c2coc3cc(O)cc(O)c3c2=O)cc1 [4-methylgenistein]
inactive: 1 nM -1.18% | 8.33 nM -0.05% | 100 nM 0.18% | 833.33 nM -1.7% | 10000 nM 2.29%
